Source: PubChem BioAssay
Where “and” joins values, the source holds several entries; their conditions need not be identical. Equal values may be shown once. Calls of active or inactive are those of the source.

Columns and labels:
Albumin (Bos taurus) = Albumin (Bos taurus) (UniProt P02769); assay: compounds binding labelled BSA control protein – biochemical, small-molecule microarray, Alexa647 label, 635/667 nm fluorescence, artefact control for SMM control protein annotation, profiling panel (AID 1118); details: BSA-A647 binding, fluorescence 635 nm, higher = more signal;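 further: score merges 667 nm emission intensity and signal-to-noise per printed compound spot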
[1] = probe aXIP binding to arrayed compounds – biochemical, NeuroSMM set, 635/667 nm fluorescence, primary screen (AID 1119); details: small-molecule microarray, higher = more signal, called active from +8 up or from −8 down;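 further: probe is the protein aXip251-270 applied at 1 µg/mL to compound-printed slides; binding of probe to printed compounds measured as 667 nm fluorescence plus signal to noise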
[2] = probe aNOTCH3 binding on compound microarray – biochemical, small-molecule microarray, 635/667 nm fluorescence, primary screen (AID 1120); details: higher = more signal;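 further: probe is a biotin-tagged antibody raised against NOTCH3 rather than NOTCH3 protein; score merges spot fluorescence near 667 nm with spot signal to noise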
[3] = probe aNOTCH2 binding on compound microarray – biochemical, small-molecule microarray, 635/667 nm fluorescence, primary screen (AID 1121); details: higher = more signal;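 further: score merges feature fluorescence read at 667 nm with its signal to noise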
[4] = biological target: Carbonic anhydrase 2 (Homo sapiens) (UniProt P00918); assay: compounds binding carbonic anhydrase 2 – biochemical, small-molecule microarray, Alexa647-labelled CAII, profiling panel (AID 1122); details: CAII-A647 binding fluorescence, higher = more signal
[5] = COS7 lysate on small-molecule microarray, probe aHis, 635 nm (AID 1123); details: COS7 cell lysate, fluorescence, higher = more signal;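 further: z-score combines 667nm fluorescence intensity with signal-to-noise per printed compound spot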
[6] = probe aLAP1 signal on lysate-treated microarray – cell lysate, small-molecule microarray, COS7 lysate, primary screen (AID 1124); details: probe aLAP1, fluorescence, higher = more signal;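 further: lysate comes from COS7 cells expressing LAP1 and is applied at 0.3 µg/mL; score merges spot fluorescence near 667 nm with signal-to-noise over triplicate slides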
Sam68 (KHDRBS1) = assay: compounds binding KHDRBS1 protein – biochemical, small-molecule microarray, 635 nm fluorescence, primary screen (AID 1125); details: higher = more signal;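 further: score merges 667 nm channel intensity with signal to noise over triplicate slides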
[7] = test system: Chordin-like protein 2 (CHRDL2); assay: compounds binding chordin-like 2 – biochemical, small-molecule microarray, 635 nm fluorescence, primary screen (AID 1126); details: fluorescence 635 nm, higher = more signal;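 further: printed compound slides probed with Chrdl2 protein at 4 µg/mL for 1 h at 4 C; score merges 667 nm emission intensity with signal to noise over three replicate slides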
[8] = biological target: Concanavalin-A (Canavalia ensiformis) (UniProt P02866); assay: compounds binding concanavalin A lectin – biochemical, small-molecule microarray, Alexa647 label, 635 nm, artefact control for SMM control protein annotation, primary screen (AID 1127); details: ConA-A647 binding fluorescence, higher = more signal;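 further: z combines 667 nm emission intensity with signal-to-noise across three replicate slides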
[9] = compounds binding Alexa647 anti-His antibody – biochemical, small-molecule microarray, 635 nm fluorescence, artefact control for SMM control protein annotation, primary screen (AID 1128); details: higher = more signal;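 further: score merges feature fluorescence with signal-to-noise for each printed compound spot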
[10] = test system: Human papillomavirus type 1a E7 protein (residues 1-88); assay: HPV1a E7 small-molecule binders, primary screen, biochemical, small-molecule microarray, residues 1-88, 635 nm (AID 1129); details: small-molecule microarray binding, fluorescence 635 nm; higher = more signal
[11] = biological target: Focal adhesion kinase 1 (Homo sapiens) (UniProt Q05397); assay: PTK2 protein binding on printed compound slides – biochemical, small-molecule microarray, 635/667 nm fluorescence, BSA, DTT, primary screen (AID 1130); details: 635 nm fluorescence, higher = more signal;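 further: composite of spot emission at 667 nm and signal to noise over triplicate slides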
[12] = test system: Fibrinogen (Alexa647-labelled); assay: Alexa647-fibrinogen binding to printed small molecules – biochemical, small-molecule microarray, 635/667 nm fluorescence, artefact control for SMM control-protein annotation, profiling panel (AID 1131); details: fibrinogen-A647 binding fluorescence, higher = more signal;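 further: z-score merges 667 nm fluorescence with per-spot signal-to-noise over triplicate slides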
[13] = biological target: Follistatin (Homo sapiens) (UniProt P19883); assay: FST protein binding to printed compounds – biochemical, small-molecule microarray, 635/667 nm fluorescence, primary screen (AID 1132); details: 635 nm fluorescence, higher = more signal
[14] = biological target: Fibroblast growth factor 2 (Homo sapiens) (UniProt P09038); assay: basic fibroblast growth factor binding to printed compounds – biochemical, small-molecule microarray, 635/667 nm fluorescence, primary screen (AID 1133); details: FGF2, fluorescence 635/667, higher = more signal
[15] = JC-1 mitochondrial potential readout, lung cancer cells – cell-based, A549, JC-1 fluorescence, basal, 24 h, 100 nL, profiling panel (AID 1138); details: higher = more signal;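 further: A549 lung adenocarcinoma cells under basal conditions with no added stimulus; test concentration not given here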
Lefty1 = Lefty1 protein binding to printed compounds – biochemical, small-molecule microarray, 635/667 nm fluorescence, primary screen (AID 1139); details: fluorescence 635/667, higher = more signal
[16] = test system: wheat germ agglutinin (Triticum aestivum), Alexa647-labelled; assay: Alexa647-WGA lectin binding to printed small molecules – biochemical, small-molecule microarray, 635/667 nm fluorescence, artefact control for SMM control-protein annotation, profiling panel (AID 1140); details: WGA-A647 binding, 635 nm fluorescence, higher = more signal;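 further: score merges 667 nm feature emission with signal to noise over triplicate slides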
[17] = biological target: Luciferin 4-monooxygenase (Photinus pyralis) (UniProt P08659); assay: inhibition of purified Photinus pyralis luciferase – biochemical, luminescence, purified enzyme, 2006 set, primary screen (AID 1141); details: purified firefly luciferase, SteadyGlo luminescence, 30 min; higher = more signal, called active from +8 up or from −8 down;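 further: cell-free assay with purified firefly luciferase at 100 ng per well in PBS; test concentration not given here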
Sequence of Luciferin 4-monooxygenase (Photinus pyralis) (P08659 whole entry, looked up): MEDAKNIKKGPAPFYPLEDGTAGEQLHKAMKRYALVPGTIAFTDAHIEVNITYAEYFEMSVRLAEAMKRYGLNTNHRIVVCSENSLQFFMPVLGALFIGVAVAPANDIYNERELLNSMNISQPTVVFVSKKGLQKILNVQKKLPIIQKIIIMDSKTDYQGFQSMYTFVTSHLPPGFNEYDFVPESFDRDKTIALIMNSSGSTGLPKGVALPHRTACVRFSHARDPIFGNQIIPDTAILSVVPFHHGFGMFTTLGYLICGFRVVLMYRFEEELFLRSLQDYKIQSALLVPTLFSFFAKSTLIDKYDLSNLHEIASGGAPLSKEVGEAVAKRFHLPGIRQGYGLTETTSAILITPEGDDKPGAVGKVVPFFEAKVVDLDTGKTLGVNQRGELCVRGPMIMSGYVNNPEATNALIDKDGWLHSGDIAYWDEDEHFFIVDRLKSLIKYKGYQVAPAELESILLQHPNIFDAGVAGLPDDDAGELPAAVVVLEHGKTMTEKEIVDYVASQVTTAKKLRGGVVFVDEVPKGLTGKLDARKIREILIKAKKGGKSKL

Sequence of Concanavalin-A (Canavalia ensiformis) (P02866 whole entry, looked up): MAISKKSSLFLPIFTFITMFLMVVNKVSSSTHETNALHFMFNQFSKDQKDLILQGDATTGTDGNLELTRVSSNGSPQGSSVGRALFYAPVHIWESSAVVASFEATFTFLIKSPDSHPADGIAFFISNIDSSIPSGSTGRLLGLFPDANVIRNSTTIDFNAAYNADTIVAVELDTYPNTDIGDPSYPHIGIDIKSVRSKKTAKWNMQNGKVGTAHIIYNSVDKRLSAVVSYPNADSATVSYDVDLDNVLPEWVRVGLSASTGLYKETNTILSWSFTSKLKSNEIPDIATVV
Sequence of Albumin (Bos taurus) (P02769 whole entry, looked up): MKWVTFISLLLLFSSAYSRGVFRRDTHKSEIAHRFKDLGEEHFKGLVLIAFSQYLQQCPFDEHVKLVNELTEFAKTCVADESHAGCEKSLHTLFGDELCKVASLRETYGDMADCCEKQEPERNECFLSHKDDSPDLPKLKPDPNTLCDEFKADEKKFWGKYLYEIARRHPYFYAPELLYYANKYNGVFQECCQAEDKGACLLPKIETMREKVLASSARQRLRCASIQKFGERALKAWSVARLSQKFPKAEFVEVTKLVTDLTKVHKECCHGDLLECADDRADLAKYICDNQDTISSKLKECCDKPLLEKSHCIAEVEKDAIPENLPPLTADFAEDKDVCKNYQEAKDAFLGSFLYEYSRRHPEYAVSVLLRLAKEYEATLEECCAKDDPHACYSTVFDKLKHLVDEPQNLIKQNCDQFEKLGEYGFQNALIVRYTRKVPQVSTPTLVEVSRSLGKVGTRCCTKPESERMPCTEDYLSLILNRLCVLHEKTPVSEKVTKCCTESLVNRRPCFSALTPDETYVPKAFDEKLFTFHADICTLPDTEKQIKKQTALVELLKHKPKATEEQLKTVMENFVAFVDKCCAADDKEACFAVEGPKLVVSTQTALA
Sequence of Follistatin (Homo sapiens) (P19883 whole entry, looked up): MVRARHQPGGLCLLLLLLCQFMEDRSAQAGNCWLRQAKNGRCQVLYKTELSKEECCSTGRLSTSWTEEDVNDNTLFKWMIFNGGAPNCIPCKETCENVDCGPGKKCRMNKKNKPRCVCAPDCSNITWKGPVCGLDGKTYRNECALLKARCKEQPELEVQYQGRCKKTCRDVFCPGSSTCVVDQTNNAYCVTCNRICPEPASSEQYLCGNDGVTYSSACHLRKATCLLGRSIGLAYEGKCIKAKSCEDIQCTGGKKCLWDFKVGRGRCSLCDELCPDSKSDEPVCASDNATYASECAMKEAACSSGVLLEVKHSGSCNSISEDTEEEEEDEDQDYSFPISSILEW
Sequence of Focal adhesion kinase 1 (Homo sapiens) (Q05397 whole entry, looked up): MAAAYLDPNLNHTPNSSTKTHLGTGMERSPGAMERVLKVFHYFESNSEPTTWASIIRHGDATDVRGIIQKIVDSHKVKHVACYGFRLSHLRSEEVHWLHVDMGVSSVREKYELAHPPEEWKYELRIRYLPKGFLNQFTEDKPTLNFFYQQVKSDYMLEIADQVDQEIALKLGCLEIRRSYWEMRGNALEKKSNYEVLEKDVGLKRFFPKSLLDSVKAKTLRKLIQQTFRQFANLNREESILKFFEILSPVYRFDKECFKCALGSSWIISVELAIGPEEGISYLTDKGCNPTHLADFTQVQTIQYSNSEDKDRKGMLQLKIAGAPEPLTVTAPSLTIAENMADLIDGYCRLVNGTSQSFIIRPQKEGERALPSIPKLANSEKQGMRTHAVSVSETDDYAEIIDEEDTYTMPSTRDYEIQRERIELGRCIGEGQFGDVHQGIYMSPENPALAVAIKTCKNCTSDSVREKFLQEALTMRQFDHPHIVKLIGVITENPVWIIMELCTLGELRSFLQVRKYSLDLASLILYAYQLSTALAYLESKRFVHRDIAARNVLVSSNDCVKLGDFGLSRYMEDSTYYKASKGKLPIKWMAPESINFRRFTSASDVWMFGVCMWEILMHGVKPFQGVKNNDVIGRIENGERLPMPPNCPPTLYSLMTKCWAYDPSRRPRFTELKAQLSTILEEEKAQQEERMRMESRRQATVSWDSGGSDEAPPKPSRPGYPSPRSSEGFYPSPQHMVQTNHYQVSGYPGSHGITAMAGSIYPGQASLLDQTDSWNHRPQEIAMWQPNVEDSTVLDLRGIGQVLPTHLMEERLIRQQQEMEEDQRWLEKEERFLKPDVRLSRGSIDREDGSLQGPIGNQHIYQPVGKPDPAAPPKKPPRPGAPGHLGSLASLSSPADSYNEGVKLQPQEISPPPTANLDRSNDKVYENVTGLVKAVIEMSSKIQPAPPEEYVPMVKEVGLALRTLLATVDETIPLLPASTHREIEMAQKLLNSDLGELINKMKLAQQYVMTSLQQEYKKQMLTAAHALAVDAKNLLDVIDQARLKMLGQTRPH
Sequence of Fibroblast growth factor 2 (Homo sapiens) (P09038 whole entry, looked up): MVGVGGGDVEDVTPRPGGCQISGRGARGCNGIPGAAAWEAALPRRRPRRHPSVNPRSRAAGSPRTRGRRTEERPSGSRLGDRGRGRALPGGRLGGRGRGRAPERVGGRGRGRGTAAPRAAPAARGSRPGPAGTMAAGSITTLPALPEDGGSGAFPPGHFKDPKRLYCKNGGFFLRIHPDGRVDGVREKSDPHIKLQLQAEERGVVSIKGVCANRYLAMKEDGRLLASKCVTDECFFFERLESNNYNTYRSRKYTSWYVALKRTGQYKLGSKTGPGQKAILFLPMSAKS

SMILES	composite z-score (Albumin (Bos taurus))	composite Z-score [1]	composite z-score [2]	composite z-score [3]	composite z-score [4]	composite z-score [5]	composite z-score [6]	composite z-score (Sam68 (KHDRBS1))	composite z-score [7]	composite z-score [8]	composite z-score [9]	composite z-score [10]	composite z-score [11]	composite z-score [12]	composite z-score [13]	composite z-score [14]	z-score [15]	composite z-score (Lefty1)	composite z-score [16]	z-score [17]
Cc1ccc(S(=O)(=O)N[C@H]2COC(=O)[C@@H](Cc3ccccc3)NC(=O)[C@@H](C)COC(=O)CC=C[C@@H]2C)cc1	-0.92 and -0.489	0.103 (inactive) and 0.304 (inactive)	-0.279 and -0.132	-0.162 and -0.185	-0.363 and 0.129	-0.902 and 0.614	-0.221 and -0.16	-0.309 and 0.663	0.748 and 0.691	0.117 and 0.0745	-0.619 and 1.81	-0.95 and -0.164	-0.282 and 0.116	-0.747 and -0.0169	1.18 and 0.825	0.575 and 0.462	0.636 and -1.01	0.678 and 0.882	-0.892 and -0.0489	-0.287 (inactive) and -0.431 (inactive)
CCCCCN1CC=CC23O[C@@H]4C=CCCOC(=O)C4[C@H]2C(=O)N(C(C)CO)[C@@H]3C1=O (stereo not given in full)	0.345 and -0.098	-0.0812 (inactive) and -0.45 (inactive)	-0.536 and -0.0416	-0.475 and -0.181	0.792 and 0.844	0.654 and 1.55	0.114 and 0.885	0.656 and 0.708	-0.397 and -0.845	-0.0729 and 0.147	1.58 and 0.0947	-0.367 and -0.292	-0.0918 and 0.206	-0.458 and 0.0661	-0.11 and -0.0282	-0.387 and -1.17	-0.449 and -0.859	0.178 and 0.382	0.138 and -0.194	0.328 (inactive) and 0.283 (inactive)
C=CC[C@H](O)c1ccc(OCCO)cc1	0.787 and -0.0212	-0.745 (inactive) and 0.156 (inactive)	-0.382 and -0.319	-0.169 and -0.296	0.725 and 0.843	-0.263 and -1.45	-0.22 and -0.782	-0.769 and -2.69	-0.978 and 0.193	-1.3 and -1.2	0.185 and 0.0367	-1.1 and -1.32	-1.14 and -0.38	-0.0902 and -3.21	0.519 and 0.726	-0.442 and 0.17	-0.441 and 0.564	-0.748 and -0.0547	0.542 and 0.645	-1.15 (inactive) and -1.17 (inactive)
C=CCN(CCCC)C(=O)C1N(C(C)(C)CO)C(=O)C2C(C(=O)O)C3C=CC21O3 (stereo not given)	-0.0353 and -0.347	-0.726 (inactive) and -1.17 (inactive)	-0.589 and -0.497	-0.161 and 0.544	0.909 and 0.619	0.12 and -0.103	-0.2 and -0.226	-1.62 and -1.72	-3.25 and -1.75	-1.25 and -2.32	-0.767 and -0.57	-1.26 and -1.35	-0.909 and -1.23	-4.07 and -1.59	-2.17 and -2.38	-1.42 and -1.18	-0.628 and -0.501	-1.93 and -1.64	-0.788 and -0.799	1.12 (inactive) and 0.853 (inactive)
C=CCN(CCCCC)C(=O)C(c1cccs1)N(CCOCCO)C(=O)/C=C\C(=O)O (stereo not given)	-0.148 and -0.301	-0.116 (inactive) and 0.239 (inactive)	-0.554 and -0.488	-0.177 and -0.143	0.86 and 0.368	-1.01 and -0.267	-0.0541 and 0.235	-0.856 and -0.0967	-1.91 and -1.04	-0.611 and -0.988	-0.635 and -0.348	-1.05 and -0.826	-0.759 and 0.926	-1.57 and -1.63	-2.22 and -1.47	-1.77 and -1.79	1.34 and 0.685	-0.99 and -1.37	-0.539 and 0.579	-4.23 (inactive) and -3.13 (inactive)
C=CCN(CCCCC)C(=O)C(c1cccs1)N(C(=O)/C=C\C(=O)O)c1ccc(CCO)cc1 (stereo not given)	0.516 and -0.0786	0.598 (inactive) and -0.378 (inactive)	-0.499 and -0.508	-0.183 and -0.0859	0.821 and 0.562	0.455 and -0.0142	0.411 and 0.0933	-0.815 and -0.524	-0.96 and -1.97	-0.222 and -0.806	-0.206 and -1.12	-0.502 and -0.625	-0.279 and -0.0021	-1.39 and -1.21	-1.43 and -0.996	-1.54 and -1.4	0.868 and 0.897	-1.07 and -1.27	-0.573 and -0.325	-1.24 (inactive) and -0.887 (inactive)
